Measurements taken from PubChem BioAssay AID1159580 (chemical genetic matrix, 2015).
Out of some 5,500 compounds screened, about 2,000 (36%) were called active. Inconclusive results (about 18%) are left out. Cut-off read from the data, not from the text of the source: active = normalized growth mostly below about 0.91 (no sharp cut-off); inconclusive = no clear call, values can overlap the other calls; inactive = mostly above about 0.92. The list shows a part of the results.

Assay: chemical genetic growth profiling, strain panel (AID 1159580);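 note: tested at 20 µM; growth read once vehicle control cultures reached saturation at 30 °C; 1 = growth at the plate median or of vehicle wells; lower values mean less growth of the strain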
Conditions: growth OD

Measured: normalized growth

COc1ccc(-c2cc(=O)c3c(OC(C)=O)cc(OC(C)=O)cc3o2)cc1
active: S. cerevisiae deletion strains, locus YLR113W, strain HOG1, hits give low values 0.805 | S. cerevisiae deletion strains, locus YLR418C, strain cdc73, hits give low values 0.685 | S. cerevisiae deletion strains, locus YNL071W, strain lat1, hits give low values 0.893 | S. cerevisiae deletion strains, locus YNL307C, strain MCK1, hits give low values 0.878 | S. cerevisiae deletion strains, locus YPL256C, strain CLN2, hits give low values 0.756
inactive: S. cerevisiae deletion strains, locus YJR066W, strain TOR1, hits give low values 0.922 | S. cerevisiae deletion strains, locus YJR075W, strain HOC1, hits give low values 0.946 | S. cerevisiae deletion strains, locus YKL009W, strain mrt4, hits give low values 0.994 | S. cerevisiae deletion strains, locus YKL068W, hits give low values 0.972 | S. cerevisiae deletion strains, locus YKL085W, strain MDH1 (second series), hits give low values 0.968 | S. cerevisiae deletion strains, locus YKL085W, strain MDH1, hits give low values 0.968 | S. cerevisiae deletion strains, locus YKL160W, strain elf1, hits give low values 0.974 | S. cerevisiae deletion strains, locus YKL190W, strain CNB1, hits give low values 0.967 | S. cerevisiae deletion strains, locus YKR001C, strain vps1, hits give low values 0.941 | S. cerevisiae deletion strains, locus YKR026C, strain gcn3, hits give low values 0.985 | S. cerevisiae deletion strains, locus YKR091W, strain srl3, hits give low values 0.999 | S. cerevisiae deletion strains, locus YLL001W, strain dnm1, hits give low values 0.937 | S. cerevisiae deletion strains, locus YLL026W, hits give low values 0.985 | S. cerevisiae deletion strains, locus YLL041C, strain sdh2, hits give low values 0.992 | S. cerevisiae deletion strains, locus YLR027C, strain aat2, hits give low values 0.984 | S. cerevisiae deletion strains, locus YLR039C, strain RIC1, hits give low values 0.824 | S. cerevisiae deletion strains, locus YLR058C, strain SHM2, hits give low values 0.957 | S. cerevisiae deletion strains, locus YLR102C, strain apc9, hits give low values 0.959 | S. cerevisiae deletion strains, locus YLR221C, strain rsa3, hits give low values 0.973 | S. cerevisiae deletion strains, locus YLR258W, strain gsy2, hits give low values 0.971 | S. cerevisiae deletion strains, locus YLR262C, strain YPT6 (second series), hits give low values 0.914 | S. cerevisiae deletion strains, locus YLR262C, strain YPT6, hits give low values 0.807 | S. cerevisiae deletion strains, locus YLR268W, strain sec22, hits give low values 0.964 | S. cerevisiae deletion strains, locus YLR320W, strain mms22, hits give low values 0.965 | S. cerevisiae deletion strains, locus YLR330W, strain CHS5, hits give low values 0.929 | S. cerevisiae deletion strains, locus YLR342W, strain FKS1 (second series), hits give low values 1.01 | S. cerevisiae deletion strains, locus YLR342W, strain FKS1, hits give low values 1 | S. cerevisiae deletion strains, locus YLR357W, strain rsc2, hits give low values 0.894 | S. cerevisiae deletion strains, locus YLR370C, strain arc18, hits give low values 0.992 | S. cerevisiae deletion strains, locus YLR371W, strain rom2, hits give low values 0.952 | S. cerevisiae deletion strains, locus YLR384C, strain iki3, hits give low values 0.981 | S. cerevisiae deletion strains, locus YML016C, strain PPZ1, hits give low values 0.924 | S. cerevisiae deletion strains, locus YML032C, strain rad52, hits give low values 0.964 | S. cerevisiae deletion strains, locus YML120C, strain ndi1, hits give low values 0.973 | S. cerevisiae deletion strains, locus YML124C, strain tub3, hits give low values 0.958 | S. cerevisiae deletion strains, locus YMR058W, strain fet3, hits give low values 0.983 | S. cerevisiae deletion strains, locus YMR078C, strain ctf18, hits give low values 0.963 | S. cerevisiae deletion strains, locus YMR125W, strain sto1, hits give low values 0.965 | S. cerevisiae deletion strains, locus YMR129W, hits give low values 0.981 | S. cerevisiae deletion strains, locus YMR205C, strain PFK2, hits give low values 0.976 | S. cerevisiae deletion strains, locus YMR223W, strain ubp8, hits give low values 0.946 | S. cerevisiae deletion strains, locus YMR231W, strain pep5, hits give low values 0.994 | S. cerevisiae deletion strains, locus YMR307W, strain GAS1, hits give low values 0.913 | S. cerevisiae deletion strains, locus YNL067W, strain RPL9B, hits give low values 0.945 | S. cerevisiae deletion strains, locus YNL183C, strain NPR1, hits give low values 0.84 | S. cerevisiae deletion strains, locus YNL209W, strain ssb2, hits give low values 0.996 | S. cerevisiae deletion strains, locus YNL233W, strain BNI4, hits give low values 0.89 | S. cerevisiae deletion strains, locus YNL248C, strain rpa49, hits give low values 0.955 | S. cerevisiae deletion strains, locus YNL250W, strain rad50, hits give low values 0.958 | S. cerevisiae deletion strains, locus YNL271C, strain bni1, hits give low values 0.986 | S. cerevisiae deletion strains, locus YNL298W, strain CLA4, hits give low values 0.968 | S. cerevisiae deletion strains, locus YNL322C, strain KRE1 (second series), hits give low values 0.952 | S. cerevisiae deletion strains, locus YNR049C, strain mso1, hits give low values 0.992 | S. cerevisiae deletion strains, locus YNR052C, strain pop2, hits give low values 0.949 | S. cerevisiae deletion strains, locus YOL006C, strain TOP1, hits give low values 0.97 | S. cerevisiae deletion strains, locus YOL012C, strain htz1 0.936 | S. cerevisiae deletion strains, locus YOL147C, strain pex11, hits give low values 0.945 | S. cerevisiae deletion strains, locus YOR001W, strain rrp6, hits give low values 0.967 | S. cerevisiae deletion strains, locus YOR061W, strain CKA2, hits give low values 1 | S. cerevisiae deletion strains, locus YOR069W, strain VPS5, hits give low values 0.959 | S. cerevisiae deletion strains, locus YOR070C, strain gyp1, hits give low values 0.999 | S. cerevisiae deletion strains, locus YOR080W, strain dia2, hits give low values 0.989 | S. cerevisiae deletion strains, locus YOR083W, strain WHI5, hits give low values 0.984 | S. cerevisiae deletion strains, locus YOR106W, strain vam3, hits give low values 0.988 | S. cerevisiae deletion strains, locus YOR136W, strain idh2, hits give low values 0.978 | S. cerevisiae deletion strains, locus YOR144C, strain elg1, hits give low values 0.961 | S. cerevisiae deletion strains, locus YOR184W, strain ser1, hits give low values 0.982 | S. cerevisiae deletion strains, locus YOR231W, strain MKK1, hits give low values 0.876 | S. cerevisiae deletion strains, locus YOR265W, strain rbl2, hits give low values 0.99 | S. cerevisiae deletion strains, locus YOR270C, strain vph1, hits give low values 0.889 | S. cerevisiae deletion strains, locus YOR290C, strain snf2, hits give low values 0.949 | S. cerevisiae deletion strains, locus YOR316C, strain cot1, hits give low values 0.942 | S. cerevisiae deletion strains, locus YPL051W, strain arl3, hits give low values 0.954 | S. cerevisiae deletion strains, locus YPL055C, strain LGE1, hits give low values 0.906 | S. cerevisiae deletion strains, locus YPL078C, strain atp4, hits give low values 0.967 | S. cerevisiae deletion strains, locus YPL106C, strain sse1, hits give low values 0.922 | S. cerevisiae deletion strains, locus YPL240C, strain hsp82, hits give low values 0.987 | S. cerevisiae deletion strains, locus YPL241C, strain CIN2, hits give low values 0.973 | S. cerevisiae deletion strains, locus YPR119W, strain clb2, hits give low values 0.958 | S. cerevisiae deletion strains, locus YPR141C, strain kar3, hits give low values 0.953 | S. cerevisiae deletion strains, locus YPR163C, strain tif3, hits give low values 0.981 | S. cerevisiae deletion strains, locus YPR167C, strain met16, hits give low values 0.946 | S. cerevisiae deletion strains, strain wtn01, hits give low values 0.987 | S. cerevisiae strains, strain wild type, hits give low values 0.971
